Assay [1] can be described thus: Primary qHTS for small molecule stabilizers of the endoplasmic reticulum resident proteome: Secreted ER Calcium Modulated Protein (SERCaMP) assay (AID 1508630). To be noted: SH-SY5Y GLuc-SERCaMP (Gaussia luciferase released on ER calcium loss) secretion, thapsigargin, luminescence; series mostly up to 38.4 µM. Put shortly: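 The SH-SY5Y reporter protocol was run at 3 concentrations up to 38.3 uM (primary) or 11 concentrations (follow-up): 16 h compound, 100 nM thapsigargin for 4 h, then extracellular luciferase luminescence.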

Assay [2] can be described thus: Primary qHTS for inhibitors of nuclear receptor binding SET domain protein 2 (NSD2) in an isogenic RCH-ACV NSD2 p.E1099K mutant (9B) (AID 1645876). Note: potency is the fitted concentration of half-maximal effect; nearly all actives have a fitted effect of over 70% in size. To be noted: RCH-ACV NSD2 E1099K (9B) viability, CellTiter-Glo, 72 h; series mostly up to 44.9 µM.
A short description of assay [3]: Primary qHTS for inhibitors of nuclear receptor binding SET domain protein 2 (NSD2) in an RCH-ACV wild type WT cells (2C) (AID 1645877). Note: potency is the fitted concentration of half-maximal effect; nearly all actives have a fitted effect of over 70% in size. To be noted: RCH-ACV (leukaemia line) NSD2 WT (2C) viability, CellTiter-Glo, 72 h; series mostly up to 44.9 µM. Background: In qHTS, concentration-response curves come from the screen itself.
In assay [4] the target is Cytochrome P450 2D6 (Homo sapiens) (UniProt P10635). Kind of assay: Cytochrome P450 family 2 subfamily D member 6 (CYP2D6) small molecule antagonists: luciferase biochemical (cell-free) qHTS assay (AID 1645840; active = well fitted curve in the direction sought with a large enough effect in the repeat runs; an effect the other way counts as inactive or inconclusive; note: nearly all actives have a fitted effect of over 55% in size; note: potency is the fitted concentration of half-maximal effect). To be noted: P450-Glo CYP2D6 enzyme, luciferin luminescence, 1 h; series mostly up to 57.4 µM. An outline of the steps: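 P450-Glo CYP2D6 system: proluciferin substrate converted by enzyme to luciferin, read by luminescence proportional to activity. Enzyme-substrate mix with compound 10 min at room temperature, then NADPH regeneration 1 h before detection reagent.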
Sequence of Cytochrome P450 2D6 (Homo sapiens) (P10635 whole entry, looked up): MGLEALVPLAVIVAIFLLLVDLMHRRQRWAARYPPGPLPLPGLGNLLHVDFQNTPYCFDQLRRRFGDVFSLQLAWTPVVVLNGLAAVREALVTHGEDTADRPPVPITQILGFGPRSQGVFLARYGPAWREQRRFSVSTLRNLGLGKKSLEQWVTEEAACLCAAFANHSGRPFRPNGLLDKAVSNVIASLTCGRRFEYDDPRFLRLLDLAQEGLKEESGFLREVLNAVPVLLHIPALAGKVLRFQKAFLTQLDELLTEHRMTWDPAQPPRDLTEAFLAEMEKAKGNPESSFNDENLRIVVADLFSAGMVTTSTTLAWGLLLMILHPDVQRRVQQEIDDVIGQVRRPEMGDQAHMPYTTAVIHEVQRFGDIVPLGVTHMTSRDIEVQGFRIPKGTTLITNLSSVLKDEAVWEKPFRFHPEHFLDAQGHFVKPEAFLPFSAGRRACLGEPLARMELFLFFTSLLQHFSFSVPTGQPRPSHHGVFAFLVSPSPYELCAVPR

Assay [5] deals with Cytochrome P450 2C9 (Homo sapiens) (UniProt P11712). Briefly: Cytochrome P450 family 2 subfamily C member 9 (CYP2C9) small molecule antagonists: luciferase biochemical (cell-free) qHTS assay (AID 1645842; active = well fitted curve in the direction sought with a large enough effect in the repeat runs; an effect the other way counts as inactive or inconclusive; note: potency is the fitted concentration of half-maximal effect; nearly all actives have a fitted effect of over 55% in size). The conditions noted are these: P450-Glo CYP2C9 enzyme assay, luciferin luminescence; series mostly up to 57.4 µM. Put shortly: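 P450-Glo CYP2C9 system: proluciferin substrate with enzyme in mix containing 0.4% BSA, 10 min at room temperature, then NADPH regeneration solution added and incubated 1 h at 37C. Detection reagent stopped reaction; luminescence read after 20 min as RLU.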
Sequence of Cytochrome P450 2C9 (Homo sapiens) (P11712 whole entry, looked up): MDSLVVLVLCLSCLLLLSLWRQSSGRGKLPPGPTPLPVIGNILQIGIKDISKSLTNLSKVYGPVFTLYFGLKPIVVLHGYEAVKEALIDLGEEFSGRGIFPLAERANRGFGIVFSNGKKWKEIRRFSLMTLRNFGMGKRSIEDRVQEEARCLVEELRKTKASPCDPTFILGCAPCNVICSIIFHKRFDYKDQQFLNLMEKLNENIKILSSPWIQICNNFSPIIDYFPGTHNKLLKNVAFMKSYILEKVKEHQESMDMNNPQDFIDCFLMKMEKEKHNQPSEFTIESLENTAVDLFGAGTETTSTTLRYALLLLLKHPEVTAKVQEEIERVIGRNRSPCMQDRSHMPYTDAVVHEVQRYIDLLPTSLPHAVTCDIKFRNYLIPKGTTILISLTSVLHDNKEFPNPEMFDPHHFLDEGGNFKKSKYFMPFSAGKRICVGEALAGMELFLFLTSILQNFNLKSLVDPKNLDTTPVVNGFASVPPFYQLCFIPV

“And” between values parts separate entries of the source, which are not always exact repeats. Equal values may be shown once. Records with an inconclusive call do not appear. The source made the active and inactive calls. Unless noted, calls come from the whole dose curve; as a rule, active = well fitted curve in the direction sought with a large enough effect; inconclusive = small, poorly fitted or top-dose-only effect, or another doubt; inactive = no such curve, though single readings can be large; an effect the other way counts as inactive or inconclusive.

For the compound `C[C@@H]1CN(CC(=O)Nc2ccc3c(c2)Cc2cccc(-c4cc(=O)cc(N5CCOCC5)o4)c2S3)C[C@H](C)O1`, the Potency entry in assay [1] is “inactive”. The Potency is 5.9 µM (active) in assay [2] and 4.68 µM (active) in assay [3].

Take `Cc1cnc(Nc2ccc(F)cc2Cl)nc1-c1c[nH]c(C(=O)N[C@H](CO)c2cccc(Cl)c2)c1`: the Potency in assay [4] is 8.49 µM (active); in assay [5] it was 3.38 µM (active); in assay [2], 2.9 µM (active) and 18.6 µM (active); in assay [3], 3.65 µM (active) and 14.8 µM (active).

Regarding `CN(c1ncccc1CNc1nc(Nc2ccc3c(c2)CC(=O)N3)ncc1C(F)(F)F)S(C)(=O)=O`, the Potency entry in assay [1] was “inactive”. Further, the Potency in assay [2] was 5.17 µM (active); in assay [3], 8.33 µM (active).

`CCc1cc2c(cc1N1CCC(N3CCOCC3)CC1)C(C)(C)c1[nH]c3cc(C#N)ccc3c1C2=O`: the Potency entry in assay [1] is “inactive”. Moreover, the Potency in assay [3] was 1.42 µM (active).

Turning to `C[C@]1(CO)CN(c2cc(C(=O)Nc3ccc4c(c3)-c3c(c(C(N)=O)nn3-c3ccc(F)cc3)CC4)c(Cl)cn2)C[C@@]1(C)CO`, in assay [1], the Potency result was “inactive”. Further, the Potency in assay [2] and in assay [3] was 3.25 µM (active) in each case.

On to `O=C(Nc1ncc(-c2cc(C(F)F)nn2-c2c(Cl)cccc2Cl)s1)C1CC1`, for which the Potency is 10.7 µM (active) in assay [4], 6.74 µM (active) in assay [5], 0.934 µM (active) in assay [2] and 0.417 µM (active) in assay [3].

With `CS(=O)(=O)c1ccc(-c2cnc(N)c(C(=O)Nc3ccccc3)n2)cc1`, the Potency entry in assay [4] is “inactive”. The Potency is 12 µM (active) in assay [5], 2.63 µM (active) in assay [2] and 2.63 µM (active) in assay [3].

As to `CCOC(=O)C1=C(C)NC2=C(C(=O)CC(C)(C)C2)C1c1ccc(-c2ccccc2)cc1` (stereo not given), the Potency result in assay [4] is “inactive”. In assay [5], the Potency is 2.68 µM (active).

Values taken from PubChem BioAssay (NCATS).
